ELG1 genotox – qHTS screen for small molecules that induce genotoxicity in human embryonic kidney (HEK293T) cells expressing luciferase-tagged ELG1; actives 1.3% (n = 330,000); HEK293T ELG1-luciferase reporter, luminescence, 16 h; Potency, µM (titrated, usually from 46 µM), for the others: at the highest dose activity change, positive = activation, usual class: activators; also: % of control where 0% means no effect; nearly all actives have a fitted effect of over 60% in size
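Step 1: seed 2,000 HEK293T ELG1-luciferase cells per well. Step 2: add compound or DMSO, incubate 16 hr at 37 °C. Step 3: ONE-Glo, 30 min at room temperature, read luminescence.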
Rab9 prom act – qHTS Assay for Rab9 Promoter Activators. Huh7 Rab9 promoter-luciferase reporter, luminescence, 24 h. Potency, µM (highest dose often 9.22 µM), without a hit: at the highest dose activation, negative = inhibition, usual class: activators. actives 2.8% (n = 320,000); also: % of control where 0% means no effect; nearly all actives have a fitted effect of over 60% in size
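Luciferase signal after 10 min detection reagent at ambient indicates Rab9 promoter upregulation; stably transfected Huh7 cells were treated 24 h with compound in DMSO at 37 °C, 5% CO2.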
ELG1 DNA repair – qHTS screen for small molecules that inhibit ELG1-dependent DNA repair in human embryonic kidney (HEK293T) cells expressing luciferase-tagged ELG1 | actives 2.3% (n = 330,000) | HEK293T ELG1-luciferase reporter, luminescence, 16 h; DNA damage induced by 5-fluorouridine | Potency, µM (highest dose often 46.1 µM), for the others: at the top dose activity change, negative = inhibition, most hits filed as inhibitors | AID 504467, 2011; also: % is scaled to controls: 0 for no effect and ±100 for the full control effect; nearly all actives have a fitted effect of over 55% in size
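DMSO vehicle served as the neutral condition. Each well held 2,000 cells given 5-fluorouridine plus compound; after 16 hr at 37 °C/5% CO2, ONE-Glo was added and luciferase measured 30 min later.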
FLuc counter – qHTS profiling assay for firefly luciferase inhibitor/activator using purifed enzyme and Km concentrations of substrates (counterscreen for miR-21 project) | Potency, µM (top dose mostly 57.5 µM), inactives show top-dose activity change, negative = inhibition, most hits filed as inhibitors | actives 6.9% (n = 360,000) | purified FLuc, Km substrates, luminescence inhibition;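 also: plate controls were vehicle for no effect and reference inhibitor for full effect; nearly all actives have a fitted effect of over 55% in size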
Target sequence (P08659 whole entry, looked up): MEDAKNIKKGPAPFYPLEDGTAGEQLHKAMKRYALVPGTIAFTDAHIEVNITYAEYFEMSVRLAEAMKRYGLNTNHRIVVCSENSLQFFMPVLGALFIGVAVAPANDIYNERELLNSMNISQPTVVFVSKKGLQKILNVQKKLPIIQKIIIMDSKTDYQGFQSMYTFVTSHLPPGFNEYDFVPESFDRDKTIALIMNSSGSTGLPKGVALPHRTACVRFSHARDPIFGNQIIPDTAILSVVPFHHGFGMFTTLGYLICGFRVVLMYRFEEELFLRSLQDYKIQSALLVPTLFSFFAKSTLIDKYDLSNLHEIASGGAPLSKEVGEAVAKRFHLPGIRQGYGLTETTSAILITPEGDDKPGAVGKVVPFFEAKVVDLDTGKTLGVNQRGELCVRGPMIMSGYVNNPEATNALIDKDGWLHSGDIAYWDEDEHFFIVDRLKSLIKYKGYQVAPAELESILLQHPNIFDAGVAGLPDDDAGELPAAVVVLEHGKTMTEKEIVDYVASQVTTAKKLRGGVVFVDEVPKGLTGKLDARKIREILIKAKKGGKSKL
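Biochemical qHTS of compounds, final roughly 60 µM downward over six points, against 10 nM purified firefly luciferase using Km concentrations of substrates (10 uM D-luciferin, 10 uM ATP) in Tris acetate pH 7.5 buffer; luminescence output.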
SMN2 splice enh – qHTS Assay for Enhancers of SMN2 Splice Variant Expression; Potency, µM (titrated, usually from 46.1 µM), for the others: at the highest dose activity change, positive = activation, most hits filed as activators; HEK293 SMN2-luciferase splicing reporter, luminescence, 30-36 h; actives 2.8% (n = 210,000); also: % of control where 0% means no effect; nearly all actives have a fitted effect of over 55% in size
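HEK293 cells carry an SMN2 […]–luciferase reporter in which exon 7 inclusion puts luciferase in frame. Cells were plated 10-12 h before compound addition, then incubated 30-36 h at 37C. ONE-Glo luminescence was read; sodium butyrate at 4.5 mM final served as control.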
NPC1 prom act – qHTS Assay for NPC1 Promoter Activators. Huh7 NPC1 promoter luciferase reporter, 24 h. actives 2.4% (n = 320,000). Potency, µM (top dose mostly 9.22 µM), inactives show at the top dose activation, hits mostly activators; also: % of control where 0% means no effect; nearly all actives have a fitted effect of over 60% in size
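Luminescence read-out of NPC1 promoter-driven luciferase in stably transfected Huh7 cells; compounds delivered in DMSO and left 24 h at 37C, 5% CO2, qHTS titration format.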
Numbers without * were called inactive; u = inconclusive; x = no result shown; [ ] = another dose, or the depositor's remark. This is a sample that favours compounds with a hit; in the whole collection about 9.4% have one here. Calls follow the shape of the dose curve; as a rule, active = well fitted curve in the direction sought with a large enough effect; inconclusive = small, poorly fitted or top-dose-only effect, or another doubt; inactive = no such curve, though single readings can be large; an effect the other way counts as inactive or inconclusive. Potency is read from the fitted curve at half-maximal effect.

SMILES	ELG1 genotox	Rab9 prom act	ELG1 DNA repair	FLuc counter	SMN2 splice enh	NPC1 prom act
CCOC(=O)c1sc(NC(=S)NC(=O)CC(C)C)cc1C	4.2%	u	29.8%	19µM*	-11.3%	22.7%
O=C(c1ccc(=O)n(Cc2ccccc2)n1)N1CCN(C/C=C/c2ccccc2)CC1	-14.7%	-4.4%	16.4µM*	2.8%	-40.6%	-1.0%
Cc1ccc(NC(=O)CSc2nnc(-c3ccccc3C)o2)cc1C	0.5%	17.6%	u	1.4%	-4.5%	-1.1%
Cc1ccccc1NCc1cccn1-c1nnc(N2CCC(C)CC2)s1	x	x	x	-12.0%	x	x
CCOC(=O)c1sc(=NC(=O)c2ccccc2)n(C)c1C	u	18.5%	u	2.13µM*	8.91µM*	-0.6%
CCOC(=O)/C(C#N)=C/c1ccc(OC)c(OC)c1	-1.0%	-0.8%	5.2%	1.5%[2.3 µM]	x	-3.6%
Cc1ccc(NC(=O)c2cc(N3CCOCC3)nc3ccccc23)cc1	-5.7%	1.2%	14.6µM*	u	-8.8%	12.5%
CC(=O)c1c(C)oc2c(Br)cc(NS(=O)(=O)c3ccc(Br)cc3)cc12	x	x	x	-6.8%	x	x
COCc1nc(-c2ccc(-c3ccccc3)nc2OC)no1	3.6%	3.98µM*	27.8%	u	22.4µM*	u
Cc1ccc2nc(/C(C#N)=C/c3ccc(-c4cccc(Cl)c4)o3)[nH]c2c1	x	x	x	-17.4%	-1.3%	x
Cc1cccc(OCC(=O)O/N=C(\N)c2ccccn2)c1	u	13.5%	u	16.9µM*	u	26.7%
CCN(CC)c1cc2c(cc1F)c(=O)c(S(=O)(=O)c1ccc(OC)cc1)cn2Cc1ccccc1	x	x	x	-7.3%	x	x
Cc1sc(NC(=O)c2cccs2)c(C(N)=O)c1C	u	u	u	10.7µM*	10µM*	17.5%
COc1ccc2ccccc2c1/C=N/Nc1cccc(C(=O)O)c1	u	0.891µM*	u	8.49µM*	x	1.12µM*
O=C(Nc1nnc(-c2ccc(Cl)cc2)o1)c1cccc(N2C(=O)CCC2=O)c1	0.7%	0.5%	13.0%	12µM*	12.3%	2.1%
CC(C)[C@@H](CC(=O)N[C@@H]1CCCC[C@H]1C(=O)N[C@H](CC(=O)N[C@@H](CCC(=O)O)CC(=O)O)Cc1c[nH]c2ccccc12)NC(=O)C[C@H](Cc1ccccc1)NC(=O)[C@@H]1CCCC[C@H]1N	x	x	x	x	7.1%	x
CS(=O)(=O)c1ccc2nc(NC(=O)c3ccc(=O)[nH]c3)sc2c1	5.5%	6.6%	17.4%	6.75µM*	x	-7.2%
Cc1ccc2nc(NC(=O)CSCC(=O)Nc3cc(C)on3)sc2c1	u	2.51µM*	u	u	x	u
CCOC(=O)/C(C#N)=C/Nc1cc(OC)ccc1OC	1.7%	-2.7%	u	4.4%	0.2%	-0.6%
N#CCCSC(=S)[C@H]1CCCC1=N	x	x	x	x	-9.9%[9.22 µM]	x
COc1ccc(Oc2nccc(-c3ccccc3)c2C#N)cc1	10.4%	u	u	12µM*	8.4%	u
Nc1c(Cl)cc(Cl)cc1Cl	x	x	x	x	-5.6%	x
CC(C)CC(C)NNC(=O)c1cc2ccccc2[nH]1 (configuration not stated)	-1.7%	2.3%	u	0.0%	2.7%	7.3%
Clc1ccc(-c2nnc(CSc3nnc(-c4cccs4)n3Cc3ccccc3)o2)cc1	16.7%	-35.8%	-17.5%	3.3%	-80.2%	-18.2%
COc1ccc(-c2cc3c(=O)n(CC(=O)NCc4ccccc4OC)ncn3n2)cc1	14.4%	11.8%	u	-1.5%	x	-1.8%
COc1ccc(Nc2nc3ccccc3nc2NS(=O)(=O)c2cccs2)cc1	-4.1%	-8.8%	-11.0%	u	-34.1%	-2.4%
COC(=O)c1sccc1S(=O)(=O)N(CC(=O)NCc1ccccc1)c1ccc(C)cc1	x	x	x	4.0%	x	x
O=C(Nc1ccc(F)cc1F)c1ccc(-c2ccccc2)s1	x	x	x	-20.3%	21.9%	x

Source: PubChem BioAssay (National Center for Advancing Translational Sciences (NCATS))
